Screens as filed in PubChem.
A selection: hits, their analogues and other compounds. The true share with any hit is near 3.1%.
PAX8 reporter: inhibitors of PAX8-driven TPO luciferase reporter, primary screen, RMG-I cells, single concentration | SteadyGlo, 24 h | inhibition, % at 12.6 µM | 360,000 compounds, 1.2% hits;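 active = mean replicate inhibition at least 60% with every replicate also reaching 60%; inconclusive = only one of the two criteria is met; inactive = mean below 60% and not all replicates reaching 60%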;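 also: luciferase light reporting Pax8 driven TPO promoter activity; plate controls were median of neutral control wells for no effect and mitoxantrone controls for full effect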
LMP1 NFkB inh: EBV LMP1-driven NF-kappaB luciferase reporter inhibitors, primary screen, cell-based, luminescence, single point; 350,000 compounds, 0.69% hits; inhibition, % at 12.5 µM; LMP1-induced NF-kappaB luciferase reporter cells; in the data active = inhibition above about 41%; inconclusive = no clear call, values can overlap the other calls;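 also: 0% = neutral control wells and 100% = reference inhibitor control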
TROY NFkB inh: inhibitors of TROY-driven NF-kB signaling, primary screen, Q293 LMP1-TROYcd cells, NF-kB luciferase, uHTS. Q293 LMP1-TROYcd NF-kB luciferase reporter, 4 h. 360,000 compounds, 0.98% hits. inhibition, % at 10 µM;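 active = compounds whose plate-normalised and pattern-corrected inhibition of the luciferase reporter signal at the single screening dose is 50% or more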
LGR2 inh: inhibitors of bursicon-induced LGR2 CRE-luciferase signal, primary screen, cell-based, HEK293, CRE-luciferase reporter, bursicon stimulation; Drosophila bursicon receptor LGR2 (rickets); bursicon-stimulated, 4 h; inhibition, % at 9.99 µM; 380,000 compounds, 0.35% hits; AID 720647, 2013;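 active = drop in luminescence signal, shown as inhibition above about 50% in the replicate tests, limit read from the data, passing the limit was not always enough; inconclusive = probably only some replicates passing the limit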;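 also: agonist challenge used bursicon conditioned medium at about half maximal strength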
TWEAK-Fn14 inh: inhibitors of TWEAK-Fn14 signaling, primary screen, luciferase reporter cells, uHTS. TWEAK-stimulated Fn14 reporter cells, luciferase luminescence, 8 h. 360,000 compounds, 2% hits. inhibition, % at 10 µM; in the data active = inhibition above about 50%
EWS-Fli inh: EWS/Fli-driven NR0B1 reporter inhibitors, primary screen, A673 cells, NR0B1 luciferase, luminescence, MLPCN library; inhibition, % at 12.6 µM; 350,000 compounds, 0.67% hits; viability-normalised;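 active = mean inhibition of at least 50% after viability correction, with every replicate also passing that limit; inconclusive = mean reaches 50% but only one of two replicates passes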;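 also: firefly luciferase signal divided by Alamar Blue viability fluorescence both relative to DMSO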
Active calls of the source: *; ? = inconclusive; . = not tested or not shown.

SMILES | PAX8 reporter | LMP1 NFkB inh | TROY NFkB inh | LGR2 inh | TWEAK-Fn14 inh | EWS-Fli inh
COc1ccccc1CCNC(=O)CSc1ccc(-c2cccs2)nn1 | 14 | -6 | 1 | 7 | -3 | 6
Cc1cc(C(=O)CSc2nnnn2C)c(C)n1-c1ccc2c(c1)OCCO2 | -122 | -34 | 52* | . | 22 | .
CS(=O)(=O)c1ccc(C(=O)OCC(=O)N2CCN(CCC3CCCCC3)CC2)cc1[N+](=O)[O-] | 105* | . | 34 | -1 | 79* | 54*
C[C@H](CO)N1C[C@H](C)[C@@H](CN(C)C(=O)Nc2ccc3c(c2)OCO3)Oc2ncc(-c3cncnc3)cc2C1=O | . | . | . | 3 | . | -1
CN(C)c1ccc2c(c1)[C@@H]1C[C@H](CC(=O)NCc3ccc(Oc4ccccc4)cc3)O[C@@H](CO)[C@@H]1O2 | 49 | . | . | . | . | 38
Cc1ccc(-n2nnnc2C(Cl)(Cl)c2nnnn2-c2ccc(C)cc2)cc1 | . | -5 | 60* | 19 | -30 | 17
C=C(C)[C@@H]1CCC2(C(=O)O)CC[C@]3(C)[C@H](CC[C@@H]4[C@@]5(C)CCC(=O)C(C)(C)[C@@H]5CC[C@]43C)[C@@H]12 (stereo partly drawn) | -5 | 49* | -4 | . | 51* | 5
CC(=O)Nc1ccc(S(=O)(=O)N(Cc2cccnc2)Cc2cc3ccccc3[nH]c2=O)cc1 | 71* | -6 | -45 | -6 | 6 | .
COc1ccc(/C=N/NC(=O)c2cccnc2)cc1CSc1nc2ccccc2s1 | . | 7 | 50* | 18 | 52* | .
CN1c2ccc(C#Cc3cccnc3)cc2[C@H]2[C@H](CCN2S(=O)(=O)c2ccccc2F)[C@@H]1CO | -26 | . | . | -37 | . | 7
O=C(O)c1cc(N=Nc2c(O)ccc3ccccc23)cc(C(=O)O)c1 | -14 | -17 | -12 | . | -3 | -17
COCc1nnc(NC(=O)COc2ccc3c(c2)OCO3)s1 | -15 | -11 | -53 | 3 | 25 | -2
Oc1c(CN2CCOCC2)cc(CN2CCOCC2)c(O)c1O | -7 | 3 | 5 | 21 | 52* | -6
C=CCn1c(N)c(C(=O)NCC2CCCO2)sc1=S (stereo not drawn) | 4 | -2 | -14 | . | -15 | .
CCOC(=O)N1CCN(S(=O)(=O)c2ccc(C(=O)NNc3nc4c(C)cccc4s3)cc2)CC1 | 81* | 92* | 43 | 35 | 5 | 29
CCCCc1c(-c2ccccc2OC)ncn1Cc1ccccc1 | 24 | . | . | 11 | . | 13
CO[C@@H]1CN(C)C(=O)c2ccc(NC(=O)C3CCCC3)cc2OC[C@@H](C)NC[C@H]1C | 0 | . | . | 20 | . | 1
C/C=C/c1ccc2c(c1)O[C@H](CN(C)C(=O)C1CCC1)[C@H](C)CN([C@@H](C)CO)S2(=O)=O | . | . | . | -2 | . | 0
CC12CCC(O)CC1=CCC1C2CCC2(C)C1CCC21CCC(=O)O1 (stereo not drawn) | 34 | 8 | 10 | 12 | -7 | -4
Cc1ccc(S(=O)(=O)N(C)C[C@H]2Oc3c(NC(=O)c4ccncc4)cccc3C(=O)N([C@@H](C)CO)C[C@H]2C)cc1 | 16 | . | . | 9 | . | 2
C[C@@H]1CCCCO[C@H](CN(C)S(=O)(=O)c2ccccc2)[C@H](C)CN([C@H](C)CO)C(=O)c2cc(NS(=O)(=O)c3ccc(Cl)cc3)ccc2O1 | 46 | . | . | -1 | . | -1
COc1ccc(S(=O)(=O)N(C)C[C@@H]2Oc3c(NC(=O)Nc4ccc(F)cc4)cccc3C(=O)N([C@H](C)CO)C[C@@H]2C)cc1 | . | . | . | 8 | . | 5
Cc1ccc2nc(-c3ccc(NC(=O)COC(=O)c4ccco4)cc3)sc2c1 | -38 | 18 | 7 | 66* | 52* | .
C[C@@H]1CN([C@H](C)CO)C(=O)c2cc(NC(=O)Nc3ccc(F)cc3)ccc2O[C@@H](C)CCCCO[C@@H]1CN(C)Cc1ccc2c(c1)OCO2 | 92* | . | . | 20 | . | 21
CCc1ccc(CNC(=O)C2CCCN(c3nnc(C)c4c(C)n(-c5ccccc5)nc34)C2)cc1 (stereo not drawn) | 89* | 17 | 35 | 1 | 19 | 35
SMILES | PAX8 reporter | LMP1 NFkB inh | TROY NFkB inh | LGR2 inh | TWEAK-Fn14 inh | EWS-Fli inh
COc1ccc(Cn2nnnc2C(C(C)C)N(Cc2ccco2)Cc2cccs2)cc1 (stereo not drawn) | . | -4 | . | . | 80* | .
Cc1cccc(NC(=O)c2cnc3ccccn3c2=O)c1 | -224 | 51* | -18 | . | 80* | 58*
COc1cc(/C=N/NC(=O)c2nnn(-c3nonc3N)c2C(C)C)ccc1OCc1ccc(F)cc1 | -111 | -15 | 38 | -7 | 76* | -56
CCN1CCN(c2nc(S(=O)(=O)c3ccc(C)cc3)c(Cl)s2)CC1 | 5 | -7 | 51* | -5 | 0 | 6
Cc1noc(C)c1NC(=O)Nc1ccc2c(c1)C(=O)N([C@H](C)CO)C[C@H](C)[C@@H](CN(C)S(=O)(=O)c1c(C)noc1C)OCCCC[C@H](C)O2 | 6 | . | . | -6 | . | -13
COc1ccc(C(=O)Nn2c(SCC(=O)N3CCC(C)CC3)nc3ccccc3c2=O)cc1 | 47 | 70* | 81* | . | 97* | .
Cc1ccc(C(=O)O/N=C(\N)c2ccccn2)c(Cl)c1 | 105* | 83* | 86* | 103* | 105* | 86*
C[C@@H]1CN([C@@H](C)CO)C(=O)Cc2cc(NC(=O)Cc3ccccc3)ccc2O[C@@H]1CN(C)C | -5 | . | . | -35 | . | -10
Cc1c(/C(O)=C2/C(=O)C(=O)N(Cc3cccnc3)C2c2cccs2)cnn1-c1ccccc1 (stereo not drawn) | . | 25 | 85* | . | 83* | .
CNC[C@@H]1OCCCC[C@H](C)Oc2ccc(NC(=O)Nc3ccc4c(c3)OCO4)cc2C(=O)N([C@@H](C)CO)C[C@@H]1C | -13 | . | . | 1 | . | -5
CC(Sc1nnc(CN2CCCC2)n1Cc1ccccc1)C(=O)Nc1ccccc1 (stereo not drawn) | -5 | -9 | 66* | -6 | 4 | 4
Cc1cc(F)ccc1S(=O)(=O)Nc1ccccc1C(=O)Nc1ccccc1-c1nc2ccccc2[nH]1 | . | -18 | 70* | . | 102* | .
CC[n+]1ccccc1/C=C/c1ccc(N(C)C)cc1 | 49 | 9 | 26 | 31 | 38 | 24
C[C@H](CO)N1C[C@H](C)[C@@H](CN(C)C)Oc2c(NS(C)(=O)=O)cccc2C1=O | -15 | . | . | 9 | . | 7
Cc1c(/C(O)=C2/C(=O)C(=O)N(CCN3CCOCC3)C2c2cccnc2)cnn1-c1ccccc1 (stereo not drawn) | . | -4 | 8 | . | -4 | .
C[C@@H]1CN([C@H](C)CO)C(=O)c2cccc(NC(=O)C3CCOCC3)c2O[C@H]1CN(C)C(=O)Nc1ccc(F)cc1 | -1 | . | . | 11 | . | 2
CC(C)c1cc(C(=O)NNC(=S)NC2CCCCC2)cs1 | -192 | -12 | 49 | -51 | 50* | -21
COc1ccc(CCNC(=O)C(=O)NCC2CCCN2S(=O)(=O)c2ccccc2)cc1 (stereo not drawn) | 22 | 8 | 51* | 22 | -18 | 5
